# Measurements from the supplement of paper PMC5919970.
# Structures can show the parent of a compound that is named as a salt. Whole data set: some 2,000 compounds, median “fractional viability relative to vehicle” near 0.91, cut for the lowest 2% near 0.045. The full list was thinned out, with the lowest values kept by preference.
# Test system: TYKNU
# Test: fractional viability relative to vehicle; TYKNU is a high-grade serous ovarian cancer line; higher = less growth inhibition
# Details: 72 h
# Method in brief: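 TYKNU control cells or lentiCRISPRv2 knockout derivatives were plated at 500 cells per well in duplicate into drug-stamped 384-well plates holding a ~2100-compound library at 2 or 10 μM. Culture was in RPMI 1640 with 10% FBS at 37 °C in 5% CO2, with 72 h of drug treatment. Viability was measured by Cell Titer Glo luminescence, and the averaged duplicate treatment wells were normalised to duplicate control wells at the same plate position.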
# [1] = 2uM, genotype: DNM1L knockout (sgDNM1L #1)
# [2] = 2uM, genotype: sgCTRLA1 (non-targeting control)
# [3] = 10uM, genotype: DNM1L knockout (sgDNM1L #1)
# [4] = 10uM, genotype: sgCTRLA1 (non-targeting control)
Compound,fractional viability [1],fractional viability [2],fractional viability [3],fractional viability [4]
N#C/C(=C\c1ccc(O)c(O)c1)C(=O)NCc1ccccc1 [AG-490 (Tyrphostin B42)],0.921,1.01,0.84,0.99
CCC[C@H](NC(=O)/C(C#N)=C/c1cccc(Br)n1)c1ccccc1 [Degrasyn (WP1130)],0.0738,0.0639,0.0286,0.026
C[C@H](NC(=O)/C(C#N)=C/c1cccc(Br)n1)c1ccccc1,0.9,0.999,0.0615,0.0707
O=C(Nc1cccc(Cl)c1)Nc1ncc(CCNc2ncnc3ccsc23)s1 [SNS-314 Mesylate],0.705,0.722,0.644,0.404
O=C(c1ccc(Nc2nccc(-c3cc4ccccc4s3)n2)cc1)N1CCC(N2CCCC2)CC1 [IKK-16 (IKK Inhibitor VII)],0.942,0.839,0.0381,0.0277
O=C(c1ccc(C(=O)N2CCC(N3CCCC3)CC2)c(Nc2ccccc2)c1)N1CCC(N2CCCC2)CC1,0.857,1,0.708,0.973
O=C(c1cncc(Br)c1)N1CCC(N2CCCC2)CC1,0.816,0.901,0.828,0.765
NC[C@H](O)c1ccc(O)c(O)c1 [Noradrenaline bitartrate monohydrate],0.847,0.96,0.592,0.84
O=C(/C=C/C=C/c1ccc2c(c1)OCO2)N1CCCCC1 [Piperine],0.998,1.08,0.915,1.03
O=C(O)Cc1ccccc1Nc1c(Cl)cccc1Cl [Diclofenac Potassium],1.17,1.13,0.876,1.07
O=C(O)Cc1ccccc1Nc1c(Cl)cccc1Cl [Diclofenac Sodium],1.12,0.938,0.917,0.967
O=C(O)Cc1ccccc1Nc1c(Cl)cccc1Cl [Diclofenac Diethylamine],1,1.03,0.893,1.14
CN(C)c1ccc(-c2nc3ncc(Cl)c(N4CCN(CC(=O)Nc5nccs5)CC4)c3[nH]2)cc1,1.15,0.937,0.395,0.714
O=C1c2c(O)cc(O)cc2OC(c2ccc(O)c(O)c2)C1O (stereo not given) [Taxifolin (Dihydroquercetin)],1.04,1.15,0.951,1.06
COc1cccc(-c2cc(F)ccc2C2Cc3nc(N)nc(C)c3C(=O)N2)n1 (stereo not given),0.241,0.191,0.227,0.201
COc1ccc(-c2cc3c(C)nc(N)nc3n([C@H]3CC[C@H](OCCO)CC3)c2=O)cn1,0.141,0.165,0.0585,0.0406
CCN1C[C@H](C)n2c(c(O)c3c(=O)n(Cc4ccc(F)c(Cl)c4)nc(C(=O)NC)c32)C1=O,1.07,1.2,0.793,1.12
N[C@H]1CC[C@H](N[C@@H]2C[C@H]2c2ccccc2)CC1,0.777,0.909,0.758,0.712
Cc1cc(OCc2nnc(SC3CCCC3)n2-c2cccnc2)ccc1-c1ccc(S(C)(=O)=O)cc1,0.545,0.46,0.0437,0.0922
CC(C)[C@H](O)C(=O)N[C@@H](C)C(=O)N[C@@H]1C(=O)N(C)CCc2ccccc21,1.04,1.25,0.949,1.15

Compound,fractional viability [1],fractional viability [2],fractional viability [3],fractional viability [4]
Cc1ccc(S(=O)(=O)c2ccc([N+](=O)[O-])o2)cc1,0.0323,0.012,0.0126,0.00867
NC(=O)c1ccc(-c2nc(-c3ccccn3)c(-c3ccc4c(c3)OCO4)[nH]2)cc1,1.32,1.08,1.16,0.957
COc1ccccc1OCC(O)COC(N)=O (stereo not given) [Methocarbamol],1.02,1.16,0.9,1
O=C(NC[C@H](O)CO)c1ccncc1Nc1ccc(I)cc1F,0.333,0.318,0.212,0.205
CCCSc1nc(N[C@@H]2C[C@H]2c2ccc(F)c(F)c2)c2nnn([C@@H]3C[C@H](OCCO)[C@@H](O)[C@H]3O)c2n1 [Ticagrelor],0.944,1.12,0.492,0.903
CCN(CC)C(=S)SSC(=S)N(CC)CC [Disulfiram],0.456,0.291,0.0708,0.0241
CC(=O)N1c2ccc(-c3ccc(C(=O)O)cc3)cc2[C@H](Nc2ccc(Cl)cc2)C[C@@H]1C,0.281,0.395,0.237,0.208
CC(=O)Nc1ccc(C(=O)Nc2ccccc2N)cc1 [CI994 (Tacedinaline)],0.966,0.965,0.456,0.675
Cc1cc(Nc2ccc(NC(=O)c3ccc(Nc4ccnc5ccccc45)cc3)cc2)nc(N)n1,0.0197,0.0121,0.0121,0.00969
CNCc1ccc(C)c(NC(=O)c2ccc(Nc3nc(-c4ccccc4)c4ccccc4n3)cc2)c1,0.752,1.03,0.0487,0.0706
COc1cc(OC)c2c(=O)[nH]c(-c3cc(C)c(OCCO)c(C)c3)nc2c1,1.15,1.12,0.973,1.03
CN(C)CCNC(=O)c1cccn2c(=O)c3cc4ccccc4cc3nc12,0.389,0.417,0.107,0.0609
Cc1cnc(Nc2ccc(N3CCN(C)CC3)cc2)nc1Nc1cccc(S(=O)(=O)NC(C)(C)C)c1,0.363,0.472,0.0682,0.0804
C=CC(=O)Nc1cccc(Nc2nc(Nc3ccc(OCCOC)cc3)ncc2F)c1,0.626,0.721,0.273,0.297
Cc1cnc(Nc2ccc(OCCN3CCCC3)cc2)nc1Nc1cccc(S(=O)(=O)NC(C)(C)C)c1,0.352,0.378,0.0362,0.0573
Cc1nc(Nc2cnn(C3CCNCC3)c2)nc2c1N(C)C(=O)c1cc3ccccc3cc1N2C,0.723,0.802,0.376,0.51
CCN(CC)CCOc1ccc(C(=C(Cl)c2ccccc2)c2ccccc2)cc1 [Clomifene citrate],0.751,1.08,0.178,0.479
O=S(=O)(NCCSSCCNS(=O)(=O)c1cc(Cl)ccc1Cl)c1cc(Cl)ccc1Cl,0.891,0.899,0.197,0.43
CN1CCN(Cc2ccc(Nc3ncc(Cl)c(Nc4ccccc4S(=O)(=O)N(C)C)n3)cc2)CC1,0.22,0.229,0.234,0.18
Cc1cc(Nc2ncc(Cl)c(Nc3ccccc3S(=O)(=O)C(C)C)n2)c(OC(C)C)cc1C1CCNCC1,0.612,0.403,0.026,0.0128

Compound,fractional viability [1],fractional viability [2],fractional viability [3],fractional viability [4]
O=C(O)c1cc2cccc([N+](=O)[O-])c2[nH]1,0.859,1.09,0.957,0.802
CCCCNc1ncc2c(-c3ccc(CN4CCN(C)CC4)cc3)cn([C@H]3CC[C@H](O)CC3)c2n1,0.322,0.41,0.0773,0.0599
C=CCc1cccc(/C=N/NC(=O)CN2CCN(Cc3ccccc3)CC2)c1O,0.604,0.671,0.277,0.27
Cc1[nH]nc2ccc(-c3cncc(OC[C@@H](N)Cc4ccccc4)c3)cc12,0.23,0.212,0.137,0.0399
CC[C@H]1OC(=O)C[C@@H](O)[C@H](C)[C@@H](O[C@@H]2O[C@H](C)[C@@H](O)[C@H](N(C)C)[C@H]2O)[C@@H](CCN2C[C@H](C)C[C@H](C)C2)C[C@@H](C)C(=O)/C=C/C(C)=C/[C@@H]1CO[C@@H]1O[C@H](C)[C@@H](O)[C@@H](OC)[C@H]1OC [Tilmicosin],2.22,1.13,1.49,1.11
CC(/C=C1\SC(=S)N(CC(=O)O)C1=O)=C\c1ccccc1 [Epalrestat],0.92,1.11,0.89,1.03
CCOC(=O)[C@H]1O[C@@H]1C(=O)N[C@@H](CC(C)C)C(=O)NCCC(C)C [Aloxistatin],0.853,0.91,0.817,0.78
Cc1c[nH]c(/C=C2\C(=O)Nc3ccccc32)c1CCC(=O)O,0.91,0.936,0.874,0.784
CC(C)(C)NCC(O)COc1cccc2c1CCC(=O)N2 (stereo not given) [Carteolol HCl],0.876,1.16,0.838,1.14
CC(C)(Cc1ccc2ccccc2c1)NC[C@@H](O)COc1cccc(Cl)c1C#N,0.854,1.1,0.585,0.0354
CC(C)NCC(O)COc1cccc2ccccc12 (stereo not given) [Propranolol HCl],0.866,1.12,0.82,1.1
NCc1c[nH]c(=S)n1[C@H]1CCc2c(F)cc(F)cc2C1 [Nepicastat (SYN-117) HCl],0.973,1.11,0.953,0.993
NC1=N[C@@](c2cccc(-c3cncnc3)c2)(c2ccnc(C(F)F)c2)c2cccc(F)c21,0.851,1.01,0.765,0.736
CCCc1cc2c(N3CCN(C4=NCC(C)(C)S4)CC3)ncnc2s1 [MI-2 (Menin-MLL Inhibitor)],0.919,0.869,0.747,0.665
CCOC(=O)c1cnc2ccc(-c3cncc(NS(=O)(=O)c4ccccc4)c3)cn12,0.176,0.171,0.183,0.108
O=C(c1ccccc1)c1ccc2nc(NC(=O)c3csc(C4CCN(c5ncnc6ccsc56)CC4)n3)[nH]c2c1,0.749,1.15,0.481,0.328
CC(C)OC(=O)C1=CN(C(=O)c2ccc(F)c(F)c2)CC(C)(C)c2c1[nH]c1ccccc21,0.991,1.05,0.865,0.965
CN1CCN(c2ccc(C(=O)Nc3n[nH]c4ccc(Cc5cc(F)cc(F)c5)cc34)c(NC3CCOCC3)c2)CC1 [Entrectinib (RXDX-101)],0.597,0.771,0.0511,0.0303
CCc1cccc(CC)c1NC(=O)N1Cc2[nH]nc(NC(=O)c3ccc(N4CCN(C)CC4)cc3)c2C1,0.538,0.711,0.359,0.462
CO[C@@H](C(=O)N1Cc2[nH]nc(NC(=O)c3ccc(N4CCN(C)CC4)cc3)c2C1)c1ccccc1,0.503,0.521,0.486,0.427
